Compound activity deposited in PubChem BioAssay by several laboratories.
Arbovirus anti: blocks arbovirus infection; arbovirus infection cell-based antiviral screen; inhibition, % at 10 µM; hit rate 0.37% among 200,000; AID 1251; in the data active = inhibition above about 30%
CHOP inhibitor: inhibitors of CHOP induction in ER stress response; hit rate 3.8% among 220,000; CHO-K1 CHOP-promoter luciferase, tunicamycin-induced, 15-18 h; AID 2732; inhibition, % at 10 µM;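 active = compounds that reduced the stress-induced luciferase reporter signal by more than about 70% of percent inhibition, limit read from the data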;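 note: 0% = tunicamycin plus vehicle and 100% = wells without tunicamycin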
WT yeast gro inh: growth inhibition of WT yeast, mitochondrial fusion screen; AID 1362; mitochondrial fusion phenotypic screen, WT strain; inhibition, % at 10 µM; hit rate 2.1% among 190,000; in the data active = inhibition above about 58%; tested in S. cerevisiae
L major viab: reduces viability of Leishmania major promastigotes; resazurin fluorescence viability; AID 1063; hit rate 9% among 200,000; inhibition, % at 10 µM; in the data active = inhibition above about 50%;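 note: promastigotes grown with compound for 44 hours at 28 °C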
* marks the source's active call; other numbers are inactive results; · = no result given. In the library only some 12% were active in any assay of this set; here they are far more common.

SMILES	Arbovirus anti	CHOP inhibitor	WT yeast gro inh	L major viab
COc1ccc(NC(=O)c2cccc([N+](=O)[O-])c2)cc1	-5.1	-6.7	18.4	3.3
COc1ccc(CNC(=O)Cn2nnc3ccccc3c2=O)cc1	·	-6.6	·	·
Clc1ccc2nc(-c3ccc(Br)s3)cn2c1	-2.1	75.1*	17.8	5.8
CCOc1ccc(N2C(=O)/C(=C\c3ccccc3OC)S(=O)(=O)C2c2cccc([N+](=O)[O-])c2)cc1 (configuration not stated)	2.6	2.4	-2.7	50.0*
OC(COc1ccc2ccccc2c1)CN1CCN(c2ccc(F)cc2)CC1 (configuration not stated)	-5.9	87.0*	17.2	-1.7
CN(CCc1cnn(C)c1)Cc1cn[nH]c1-c1ccc(-c2ccccc2)cc1	-25.9	7.6	14.3	89.8*
O=c1c(Cl)c(NCc2ccccc2Cl)cnn1C12CC3CC(CC(C3)C1)C2	11.3	63.2	35.1	83.5*
CCOC(=O)c1sc(NC(=O)C2C3C=CC(C3)C2C(=O)O)nc1C (configuration not stated)	6.8	0.8	-9.0	-3.4
Cn1c(=O)n(CCc2ccccc2)c(=O)c2c1nc1n2CCCN1Cc1ccccc1	-2.4	31.5	13.1	13.7
CCCCC(=O)NC(c1ccc([N+](=O)[O-])cc1)c1c(O)ccc2ccccc12 (configuration not stated)	-34.2	78.0*	82.0*	99.5*
Brc1ccc2[nH]c3c(c2c1)CCC3	·	-0.5	·	·
CCOc1nc(-c2ccccc2Cl)ccc1C#N	-8.8	70.7*	7.7	0.1
COc1ccc(-c2cc(-c3nnc(COC(=O)c4ccc(O)cc4)o3)c3ccccc3n2)cc1OC	0.1	23.5	7.7	58.6*
CC(=O)c1ccc(-n2cc(-c3ccc(C(C)(C)C)cc3)[n+]3c2SCCC3)cc1	6.3	17.5	12.6	100.1*
CC(C)(C)c1ccc(S(=O)(=O)/C=C/C#N)cc1	·	3.4	·	·
CC(=O)N(c1ccc(C)cc1)S(=O)(=O)c1ccc(Cl)cc1	-0.4	-0.2	5.6	7.6
CCn1c(SCC(=O)c2ccc3c(c2)Cc2ccccc2-3)nnc1-c1ccc(N)cc1	-8.3	84.7*	-3.1	-3.5
COc1ccc(-c2c3c(nc4sc(C(=O)Nc5cc(C)on5)c(N)c24)CCC3)cc1	1.6	-12.6	17.2	-5.2
Cc1cc(C(=O)Nc2c(C)nn(Cc3c(Cl)cccc3Cl)c2C)no1	-2.7	6.4	-9.4	-7.4
COc1ccccc1NCc1ccc([N+](=O)[O-])s1	-18.6	1.1	-3.8	60.0*
O=C(CCCN1C(=O)c2ccccc2C1=O)Nc1ccccc1	·	9.7	·	·
Cc1nc(NC(=O)CCc2ccccc2)ccc1Br	-11.5	79.9*	8.9	-4.8
Cc1ccc(Cc2c[nH]c(=S)s2)cc1	-8.7	8.0	68.1*	-3.6
COc1ccccc1NC(=S)N(Cc1ccccc1)Cc1cccnc1	-3.9	14.1	-5.4	32.8
CCOc1ccccc1CNC(=O)c1ccc(Sc2ccc(Cl)cc2)c(NC(C)=O)c1	-15.5	40.5	64.8*	85.2*
SMILES	Arbovirus anti	CHOP inhibitor	WT yeast gro inh	L major viab
N=c1c2c(-c3ccccc3)c(-c3ccccc3)n(Cc3ccco3)c2ncn1Cc1ccco1	-34.0	·	2.9	100.2*
COc1cc(NC(=O)C2=C(N3CCOCC3)/C(=C/c3ccc(Cl)cc3)CC2)cc(OC)c1OC	17.8	20.0	-1.2	16.6
CCOC(=O)CSC1=C(C#N)C(c2ccc(Cl)cc2)CC(=O)N1 (configuration not stated)	-5.4	5.9	13.3	28.3
O=C(Oc1c(Cl)cc(Cl)c2cccnc12)c1cccc([N+](=O)[O-])c1	-12.5	96.8*	56.4	70.4*
CCCCC(CC)CNC(=O)C1C2C=CC(C2)C1C(=O)O (configuration not stated)	-0.1	13.9	-4.8	-1.3
O=C(COC(=O)CC(c1ccccc1)c1ccccc1)Nc1c(F)cccc1F	7.3	26.1	17.5	50.1*
CC(C)CCOc1cccc(OCC(=O)O)c1	2.6	86.3*	-17.0	-3.4
Nc1cc[n+](CC(=O)c2ccc3c(c2)OCCO3)cc1	12.3	4.5	35.9	77.8*
CCOC(=O)c1c(NC(=O)c2ccco2)sc2c1CCCC2	-1.8	4.1	7.8	-7.9
O=C(CSc1nnc(-c2ccc(S(=O)(=O)N3CCCC3)cc2)o1)NCc1ccco1	9.3	0.7	0.2	88.2*
S=c1nc(-c2ccco2)[nH][nH]1	4.7	74.4*	-5.2	-6.9
O=C(OCCNc1ccc(C(F)(F)F)cc1[N+](=O)[O-])c1cc2ccccc2oc1=O	·	-8.5	·	·
COCCN(CCOC)C(=O)c1cc2sc3ccccc3c2s1	-5.6	-8.3	7.3	-1.8
N#Cc1ccsc1NC(=O)CN1CCN(S(=O)(=O)c2ccc3ccccc3c2)CC1	17.5	77.5*	6.4	64.6*
CCCc1[nH]nc2c1C(c1ccncc1)C(C#N)=C(N)O2 (configuration not stated)	3.6	-2.0	-7.2	-4.3
COC(=O)C1=C(C)N(c2cc(Cl)cc(Cl)c2)C(=O)C1	0.1	-92.7	-4.8	86.5*
CC(=O)Nc1ccc(NS(=O)(=O)c2cc(-c3n[nH]c(=O)c4ccccc34)ccc2C)cc1	·	4.8	·	·
CC(C)=NNc1nc2c(c(=O)n(C)c(=O)n2C)n1CCc1ccccc1	-4.0	-7.3	11.3	9.2
C/C(=N\Nc1cccc(C(=O)O)c1)c1ccc(Cl)s1	19.9	-16.1	-2.2	13.9
O=C(COc1cccc(Br)c1)N/N=C/C(=O)c1ccccc1	-7.1	79.7*	8.0	-0.5
c1ccc(-c2n[nH]c(-c3ccccn3)n2)cc1	-19.7	-44.5	-3.6	3.4
O=C(C1CC1)N1CCc2cc(Br)cc(S(=O)(=O)NCCCN3CCCC3)c21	3.9	-17.9	-1.2	99.2*
Cc1ccc(NC(C#N)c2ccccc2OCc2ccccc2)cc1 (configuration not stated)	-8.9	26.3	-3.9	10.0
COc1cc2c3c(c1)C1(C(=O)N3C(C)(C)C=C2C)C(C#N)=C(N)Oc2cc(C)oc(=O)c21 (configuration not stated)	6.2	20.0	-3.9	-6.1
CC(C)(C)NCCCCOc1ccccc1F	-2.8	25.1	0.4	99.6*
SMILES	Arbovirus anti	CHOP inhibitor	WT yeast gro inh	L major viab
C/C(=N\NC(=O)Cn1nc(C)c([N+](=O)[O-])c1C)c1ccc(Cl)s1	·	17.9	·	·
Cc1ccc(C)c(NS(=O)(=O)c2cc(C(=O)Nc3ccccc3-c3ccccc3)ccc2C)c1	-10.0	-1.9	39.5	25.9
O=C(O)c1ccc(/C=C2\SC(=Nc3ccccc3)N(c3ccccc3)C2=O)cc1	5.2	-28.5	-12.5	2.5
CN(C)c1ccc(C=Nc2ccccc2C(N)=O)cc1	-16.7	-17.5	18.9	-0.8
N=c1n(CCN2CCOCC2)c2ccccc2n1CC(=O)c1ccc(Cl)c(Cl)c1	-10.3	·	9.3	65.6*
COc1ccc(C(=O)C(CN2CCCC2)c2ccccc2)cc1 (configuration not stated)	-46.3	-53.9	11.2	100.4*
COc1ccccc1N1CCN(C(=O)C2CCC(Cn3c(=S)[nH]c4ccccc4c3=O)CC2)CC1 (configuration not stated)	-5.2	52.0	-17.6	64.1*
Cc1noc(C)c1COc1cccc(C(=O)NC(C)(C)C)c1	-2.1	12.3	1.6	-1.3
Cc1ccc(NC(=O)CSc2nc(=O)cc(N)n2CCc2ccccc2)cc1	-5.0	14.0	8.8	-1.3
O=C(Nc1ccccc1)Nc1ncc([N+](=O)[O-])s1	4.4	86.0*	69.7*	11.4
Fc1ccc(CSc2ccc3nnc(-c4cccnc4)n3n2)cc1	-10.9	36.7	10.0	65.7*
Cc1cc(C)c(NC(=O)CN(C2CCCCC2)C2CCCCC2)c(C)c1	-18.0	61.4	36.2	95.9*
